Results published in PubChem BioAssay AID463176 (Southern Research Specialized Biocontainment Screening …, 2010).
Calls of active or inactive are those of the source.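 The calls were made as follows: active = inhibition above 30% at one or more tested concentrations in the dose response; inactive = inhibition below 30% at every tested concentration.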

Experiment: PhoP-driven GFP reporter repression, Typhimurium – synthesized compounds, set 5, late-stage follow-up (AID 463176)
Conditions: S. Typhimurium PhoP-promoter GFP reporter, fluorescence, 4 h; series mostly up to 150 µM

outcome, inactive:
Clc1ccc(C2Sc3ccccc3N=C3c4ccccc4CC32)cc1 (stereo unspecified), O=C1C2=C(Nc3ccccc3SC2c2ccc(Cl)cc2)c2ccccc21 (stereo unspecified), COc1cccc(NC(=O)N2CCCN(Cc3ccccc3F)C2)c1, O=C1C2=C(Nc3ccccc3SC2c2cccnc2)c2ccccc21 (stereo unspecified), Cc1ccc(C2Sc3ccccc3N=C3c4ccccc4CC32)cc1 (stereo unspecified), O=C1C2=C(Nc3ccccc3SC2c2cccc(Br)c2)c2ccccc21 (stereo unspecified)
